PubChem BioAssay AID1259341 (Broad Institute, 2017)
A number with no mark means an inactive call.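 Rule for the calls: active = activity change under -35% in any replicate well, with more than 20 beads read in that well; inactive = the rest.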

Target: Caspase recruitment domain-containing protein 9 (Homo sapiens) + E3 ubiquitin-protein ligase TRIM62 (Homo sapiens) (UniProt Q9H257+Q9BVG3)
Test: CARD9/TRIM62 protein interaction inhibitors – cell lysate, HEK293FT lysates, Luminex bead ELISA, primary screen (AID 1259341);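 note: PE anti-Flag signal of Flag-CARD9 captured by myc-TRIM62 beads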
Conditions: PE fluorescence, active compounds read low, concentration not given here

Caspase recruitment domain-containing protein 9 (Homo sapiens) + E3 ubiquitin-protein ligase TRIM62 (Homo sapiens), sequence (Q9BVG3 whole entry, looked up, the tested form may be a part): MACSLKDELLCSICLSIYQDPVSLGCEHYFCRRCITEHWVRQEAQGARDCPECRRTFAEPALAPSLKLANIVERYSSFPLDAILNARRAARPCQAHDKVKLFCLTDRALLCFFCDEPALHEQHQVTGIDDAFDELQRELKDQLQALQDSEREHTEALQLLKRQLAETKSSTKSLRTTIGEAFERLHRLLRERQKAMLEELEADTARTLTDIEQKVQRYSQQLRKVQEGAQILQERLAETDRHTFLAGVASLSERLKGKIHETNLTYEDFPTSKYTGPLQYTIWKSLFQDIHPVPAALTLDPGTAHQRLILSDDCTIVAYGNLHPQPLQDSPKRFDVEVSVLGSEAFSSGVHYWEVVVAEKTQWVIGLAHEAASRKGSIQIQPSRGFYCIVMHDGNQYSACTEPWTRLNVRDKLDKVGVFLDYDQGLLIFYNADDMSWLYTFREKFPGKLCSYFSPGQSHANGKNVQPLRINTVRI
Caspase recruitment domain-containing protein 9 (Homo sapiens) + E3 ubiquitin-protein ligase TRIM62 (Homo sapiens), sequence (Q9H257 whole entry, looked up, the tested form may be a part): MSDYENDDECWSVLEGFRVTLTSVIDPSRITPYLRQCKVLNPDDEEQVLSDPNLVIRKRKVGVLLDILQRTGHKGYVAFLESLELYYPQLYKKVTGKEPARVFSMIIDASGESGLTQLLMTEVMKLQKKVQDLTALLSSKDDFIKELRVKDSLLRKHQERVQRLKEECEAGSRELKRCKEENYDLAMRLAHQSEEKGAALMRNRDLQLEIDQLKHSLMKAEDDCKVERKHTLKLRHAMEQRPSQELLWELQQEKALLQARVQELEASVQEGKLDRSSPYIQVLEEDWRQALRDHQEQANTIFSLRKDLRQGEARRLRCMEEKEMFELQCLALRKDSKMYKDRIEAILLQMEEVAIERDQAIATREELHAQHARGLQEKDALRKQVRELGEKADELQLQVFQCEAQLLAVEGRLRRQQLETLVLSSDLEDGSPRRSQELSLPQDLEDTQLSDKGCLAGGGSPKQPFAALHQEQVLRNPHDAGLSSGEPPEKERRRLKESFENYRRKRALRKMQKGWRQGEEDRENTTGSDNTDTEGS

| Structure (SMILES) | activity change, negative = inhibition [%] |
| --- | --- |
| O=C(Nc1nc(-c2ccccn2)cs1)c1cccc(-n2cnnn2)c1 | 199 |
| N#Cc1c2ccc(OCC(=O)NCc3ccco3)cc2n2ccccc12 | 0.334 |
| COc1ccc(-c2ccc(CCC(=O)O)o2)cc1 | -0.268 |
| CCN1CCOC(=O)C1CC(=O)Nc1cccc(C)c1 (stereo unspecified) | -1.33 |
| COCC(=O)N1CCCC2(CCN(CCN3CCCC3)C2=O)C1 (stereo unspecified) | -5.85 |
| C[C@H](CO)N1C[C@H](C)[C@@H](CN(C)CC2CCCCC2)OCCCC[C@H](C)Oc2ccc(NS(=O)(=O)c3cn(C)cn3)cc2C1=O | 9.05 |
| CN(c1ccccc1C(=O)NCc1ccco1)S(C)(=O)=O | -3.12 |
| O=C(Nc1ncccc1O)c1ccc(OCC2CCCO2)cc1 (stereo unspecified) | 2.58 |
| COc1cccc(NC(=O)CN(C)C(=O)c2cc3c(s2)CCC3)c1 | -19.8 |
| CCOC(=O)c1[nH]c(Cc2[nH]c(C(=O)OCC)c(C)c2C)c(C)c1C | -0.0423 |
| c1cn(CCc2noc(C3CCCC3)n2)c(-c2cc3n(n2)CCCNC3)n1 | -12.3 |
| Nc1ccccc1Sc1nccc(C(F)(F)F)n1 | 3.66 |
| O=C(Nc1ccc2oc(-c3ccncc3)nc2c1)c1ccc2c(c1)OCCO2 | -1.89 |
| Cc1noc(C)c1S(=O)(=O)Nc1ccc2c(c1)C(=O)N([C@H](C)CO)C[C@H](C)[C@@H](CN(C)CC1CCCCC1)OCCCC[C@H](C)O2 | 7.9 |
| O=C(NC(Sc1ncccn1)C(=O)c1ccccc1)c1ccccc1 (stereo unspecified) | 2.47 |
| CC1(C)Cc2ccccc2-c2nc(-c3ccccc3)oc(=O)c21 | -0.338 |
| O=C(Nc1cccc2nsnc12)c1ccc(-c2cccc(Cl)c2)o1 | 11.7 |
| Cc1scc(C(=O)NCc2ccco2)c1-c1ccccc1 | 1.82 |

| Structure (SMILES) | activity change, negative = inhibition [%] |
| --- | --- |
| Nc1cc2c(cc1-n1cccc1)OCCO2 | 4.12 |
| CCCc1oc(C(=O)O)cc1CN | -4.57 |
| COc1ccc(CNC(=O)c2nc(Nc3ccc(C)cc3)c3ccccc3n2)cc1 | -5.2 |
| CCNc1ncc(C(=O)NCCc2nc3c(s2)CCCC3)cn1 | -3.32 |
| O=c1/c(=C/c2ccco2)sc2nc3ccccc3n12 | 0.484 |
| Cc1ccc(C)n1NC(=O)c1ccccc1O | 1.19 |
| O=C(Nc1nc(-c2ccco2)c(-c2ccco2)s1)c1ccco1 | -9.14 |
| Cc1ccc(-c2nc(C)sc2CC(=O)NCc2ccco2)cc1 | -1.34 |
| NC(=O)C1(N2CCCCC2)CCN(c2ncc(NC(=O)c3ccccc3F)cc2C(=O)O)CC1 | -10.2 |
| COCCn1c(C)cc(-c2csc(N)n2)c1C | 0.765 |
| O=C(CC1Nc2ccccc2OC1=O)Nc1ccc(Cl)cc1 (stereo unspecified) | 13.8 |
| CCCN1CCCn2nc(CNC(=O)[C@@H](N)Cc3ccc(O)cc3)cc2C1 | -26.6 |
| COc1ccc(-c2nnc(-c3nc(Nc4ccc(NC(C)=O)cc4)c4ccccc4n3)o2)cc1 | 9.87 |
| O=C(NCc1ccco1)c1c2c(nc3ccccc13)CCC2 | -3.42 |
| C(=N\n1cnnc1SCc1ccccc1)/c1ccco1 | 4.53 |
| Cc1ccc(-c2cc(C(=O)NCc3ccco3)c3ccccc3n2)o1 | -2.28 |
| Cc1ncnc(N2CCC(c3nccn3Cc3cccnc3)CC2)c1C | -10.5 |
| COc1ccc(-n2c(C)c3c(OC)cccc(=O)c3c2C)cc1 | 3.94 |
